PubChem BioAssay (NCI)
This is part of a sample that, as a whole, favours compounds with a hit. Of some 79,000 tested, about 15% had one in any assay. A number with no mark means an inactive call. Activity calls are given as the source filed them. No stated cut-off is given here; in the data, active means growth inhibition above about 70%; inactive means the rest.

Experiment: NCI Yeast Anticancer Drug Screen. Data for the wt1 strain (AID 149);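 further: 0% = growth of vehicle-treated wt1 cultures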
Settings: S. cerevisiae wt1 strain (SPY 50644) growth inhibition, hits give high values
Experimental: Growth inhibition of yeast strains with defined genetic alterations is measured as a screen for potential anti-cancer activity. Selected strains with alterations in DNA damage repair or cell cycle control were exposed to compounds and growth inhibition was measured relative to vehicle treated controls. The strain used in this assay is wt1

Row | SMILES | growth inhibition (at 1.2 µM) [%] | growth inhibition (at 3.7 µM) [%] | growth inhibition (at 11.0 µM) [%] | growth inhibition (at 33.0 µM) | growth inhibition (at 100.0 µM)
1 | c1ccc2c(c1)Oc1cccc3cccc-2c13 | -11 | 1 | -8 | 3% | 10%
2 | CC(C)/C(Cl)=N\OC(=O)Nc1ccccc1F | 1 | 4 | 9 | 17% | 18%
3 | O=C1C2C=CC1C1C(=O)OC(=O)C21 (stereo not given) | -50 | -45 | -45 | -52% | -51%
4 | CCCCCCCCCC/C=C\C(=O)O | -12 | -18 | -35 | -23% | 97% (active)
5 | O=C1Nc2ccc(Cl)c(I)c2C1=O | -11 | -13 | -11 | -14% | 45%
6 | CC(=O)OC1CCC2(C)C(=CCC3C4CCC5(OC6CC(C)CN(C(C)=O)C6C5C)C(C)=C4C(=O)C32)C1 (stereo not given) | 2 | 2 | 28 | 97% (active) | 94% (active)
7 | O=C([O][Sn]([O]C(=O)c1ccccc1)([c]1ccccc1)[c]1ccccc1)c1ccccc1 | 0 | 4 | -4 | 9% | 78% (active)
8 | C=C(CN(C)C)C(=O)c1cc(C)ccc1C | 8 | 23 | 56 | 98% (active) | 99% (active)
